Experimental data taken from ChEMBL document CHEMBL1961873, “Compounds: GSK PKIS; Assays: Nanosyn kinase panel” (2012).
Values joined by “and” are separate entries in the source; they are usually repeats but may differ in a detail not shown here. Equal values may be shown once.

Key:
[1] = molecular target: T1, Mitogen-activated protein kinase 12 (Homo sapiens) (UniProt P53778); conditions: at 1 µM;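 further: values are averaged p38gamma kinase inhibition readings, compounds tested at 1 µM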
T1 sequence (whole entry): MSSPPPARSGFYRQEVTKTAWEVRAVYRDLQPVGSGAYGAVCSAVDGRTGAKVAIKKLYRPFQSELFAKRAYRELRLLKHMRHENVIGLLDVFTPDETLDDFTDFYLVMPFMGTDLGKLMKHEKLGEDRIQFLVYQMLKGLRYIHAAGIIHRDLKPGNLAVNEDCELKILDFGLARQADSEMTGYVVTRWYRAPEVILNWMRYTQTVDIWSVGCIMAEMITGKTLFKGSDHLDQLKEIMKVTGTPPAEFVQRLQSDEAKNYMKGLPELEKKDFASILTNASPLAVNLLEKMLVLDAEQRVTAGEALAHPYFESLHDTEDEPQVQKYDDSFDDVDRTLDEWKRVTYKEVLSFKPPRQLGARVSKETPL

[2] = molecular target: SRSF protein kinase 1 (Homo sapiens) (UniProt Q96SB4); conditions: at 0.1 µM
[3] = molecular target: SRSF protein kinase 1 (Homo sapiens) (UniProt Q96SB4); conditions: at 1 µM
[4] = molecular target: Phosphatidylinositol 4,5-bisphosphate 3-kinase catalytic subunit alpha isoform (Homo sapiens) (UniProt P42336); conditions: at 0.1 µM
[5] = molecular target: Phosphatidylinositol 4,5-bisphosphate 3-kinase catalytic subunit alpha isoform (Homo sapiens) (UniProt P42336); conditions: at 1 µM
[6] = molecular target: T2, Phosphatidylinositol 4,5-bisphosphate 3-kinase catalytic subunit delta isoform (Homo sapiens) (UniProt O00329); conditions: at 0.1 µM
T2 sequence (whole entry): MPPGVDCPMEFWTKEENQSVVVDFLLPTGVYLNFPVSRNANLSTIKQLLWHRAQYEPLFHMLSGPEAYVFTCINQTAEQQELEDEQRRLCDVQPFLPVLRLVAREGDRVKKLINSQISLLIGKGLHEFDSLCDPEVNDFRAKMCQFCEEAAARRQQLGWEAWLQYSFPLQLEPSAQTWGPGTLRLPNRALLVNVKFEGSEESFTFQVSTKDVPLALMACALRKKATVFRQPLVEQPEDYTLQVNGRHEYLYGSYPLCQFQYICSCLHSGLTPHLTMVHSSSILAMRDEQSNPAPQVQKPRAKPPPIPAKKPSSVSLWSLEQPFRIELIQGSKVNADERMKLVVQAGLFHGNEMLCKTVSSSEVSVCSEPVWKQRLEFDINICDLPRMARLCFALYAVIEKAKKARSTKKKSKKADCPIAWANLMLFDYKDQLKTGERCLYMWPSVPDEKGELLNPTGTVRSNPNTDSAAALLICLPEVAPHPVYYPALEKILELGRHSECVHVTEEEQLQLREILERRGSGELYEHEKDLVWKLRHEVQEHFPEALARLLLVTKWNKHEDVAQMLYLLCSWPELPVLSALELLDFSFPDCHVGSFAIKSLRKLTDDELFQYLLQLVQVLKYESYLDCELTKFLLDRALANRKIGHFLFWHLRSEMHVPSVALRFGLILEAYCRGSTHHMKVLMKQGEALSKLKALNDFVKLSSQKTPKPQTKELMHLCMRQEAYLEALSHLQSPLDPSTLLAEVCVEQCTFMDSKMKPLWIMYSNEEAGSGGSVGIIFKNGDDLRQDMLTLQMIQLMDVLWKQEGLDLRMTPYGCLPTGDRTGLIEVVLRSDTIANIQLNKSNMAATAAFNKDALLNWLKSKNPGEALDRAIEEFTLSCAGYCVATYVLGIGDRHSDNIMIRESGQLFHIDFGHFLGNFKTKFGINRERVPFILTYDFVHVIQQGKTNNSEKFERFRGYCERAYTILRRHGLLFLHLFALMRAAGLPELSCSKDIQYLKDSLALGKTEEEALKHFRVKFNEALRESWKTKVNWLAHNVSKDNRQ

[7] = molecular target: T2, Phosphatidylinositol 4,5-bisphosphate 3-kinase catalytic subunit delta isoform (Homo sapiens); conditions: at 1 µM
[8] = molecular target: Phosphatidylinositol 4-kinase beta (Homo sapiens) (UniProt Q9UBF8); conditions: at 0.1 µM
[9] = molecular target: Phosphatidylinositol 4-kinase beta (Homo sapiens) (UniProt Q9UBF8); conditions: at 1 µM
[10] = molecular target: Sphingosine kinase 1 (Homo sapiens) (UniProt Q9NYA1); conditions: at 0.1 µM;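 further: mean percent inhibition of SPHK1 activity, measured within the GSK PKIS screening panel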
Chain of Sphingosine kinase 1 (Homo sapiens) (Q9NYA1 whole entry): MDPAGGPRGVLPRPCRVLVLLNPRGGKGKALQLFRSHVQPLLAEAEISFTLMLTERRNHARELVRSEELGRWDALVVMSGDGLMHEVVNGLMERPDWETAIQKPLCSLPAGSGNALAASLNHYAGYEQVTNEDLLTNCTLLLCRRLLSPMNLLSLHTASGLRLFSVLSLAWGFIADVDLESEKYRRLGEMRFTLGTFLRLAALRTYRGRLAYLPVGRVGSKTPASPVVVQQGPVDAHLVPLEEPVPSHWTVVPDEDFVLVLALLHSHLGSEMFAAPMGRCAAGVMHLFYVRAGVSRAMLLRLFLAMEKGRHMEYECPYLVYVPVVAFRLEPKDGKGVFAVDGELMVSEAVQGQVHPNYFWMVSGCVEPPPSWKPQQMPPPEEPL

Chain of Phosphatidylinositol 4,5-bisphosphate 3-kinase catalytic subunit alpha isoform (Homo sapiens) (P42336 whole entry, canonical isoform): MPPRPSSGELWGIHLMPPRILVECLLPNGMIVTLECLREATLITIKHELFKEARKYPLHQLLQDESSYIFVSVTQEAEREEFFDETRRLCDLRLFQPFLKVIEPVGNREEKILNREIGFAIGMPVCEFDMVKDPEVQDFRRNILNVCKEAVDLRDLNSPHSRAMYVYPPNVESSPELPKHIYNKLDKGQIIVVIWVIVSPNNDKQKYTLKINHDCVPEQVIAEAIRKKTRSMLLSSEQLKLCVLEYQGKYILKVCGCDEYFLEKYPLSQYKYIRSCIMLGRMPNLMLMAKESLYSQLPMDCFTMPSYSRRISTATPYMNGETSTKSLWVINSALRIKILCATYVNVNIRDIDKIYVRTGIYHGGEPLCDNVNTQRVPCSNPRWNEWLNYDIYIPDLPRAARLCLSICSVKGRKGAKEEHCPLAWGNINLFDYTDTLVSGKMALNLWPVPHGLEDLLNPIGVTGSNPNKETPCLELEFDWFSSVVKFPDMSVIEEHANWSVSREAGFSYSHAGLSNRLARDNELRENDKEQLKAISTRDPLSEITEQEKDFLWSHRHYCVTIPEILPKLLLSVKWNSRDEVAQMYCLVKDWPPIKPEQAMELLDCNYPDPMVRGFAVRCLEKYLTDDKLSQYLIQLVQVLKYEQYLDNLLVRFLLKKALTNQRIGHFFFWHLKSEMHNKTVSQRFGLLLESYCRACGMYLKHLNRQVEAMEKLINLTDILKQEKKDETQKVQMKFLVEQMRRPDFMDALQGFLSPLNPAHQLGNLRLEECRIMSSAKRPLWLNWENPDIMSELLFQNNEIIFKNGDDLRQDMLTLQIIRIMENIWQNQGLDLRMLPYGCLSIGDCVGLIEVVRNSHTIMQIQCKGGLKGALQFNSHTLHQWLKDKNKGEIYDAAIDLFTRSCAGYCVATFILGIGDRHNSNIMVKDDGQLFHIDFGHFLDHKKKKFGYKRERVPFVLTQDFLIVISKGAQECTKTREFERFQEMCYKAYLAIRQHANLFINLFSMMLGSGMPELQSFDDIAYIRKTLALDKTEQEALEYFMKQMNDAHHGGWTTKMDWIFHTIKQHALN
Chain of SRSF protein kinase 1 (Homo sapiens) (Q96SB4 whole entry, canonical isoform): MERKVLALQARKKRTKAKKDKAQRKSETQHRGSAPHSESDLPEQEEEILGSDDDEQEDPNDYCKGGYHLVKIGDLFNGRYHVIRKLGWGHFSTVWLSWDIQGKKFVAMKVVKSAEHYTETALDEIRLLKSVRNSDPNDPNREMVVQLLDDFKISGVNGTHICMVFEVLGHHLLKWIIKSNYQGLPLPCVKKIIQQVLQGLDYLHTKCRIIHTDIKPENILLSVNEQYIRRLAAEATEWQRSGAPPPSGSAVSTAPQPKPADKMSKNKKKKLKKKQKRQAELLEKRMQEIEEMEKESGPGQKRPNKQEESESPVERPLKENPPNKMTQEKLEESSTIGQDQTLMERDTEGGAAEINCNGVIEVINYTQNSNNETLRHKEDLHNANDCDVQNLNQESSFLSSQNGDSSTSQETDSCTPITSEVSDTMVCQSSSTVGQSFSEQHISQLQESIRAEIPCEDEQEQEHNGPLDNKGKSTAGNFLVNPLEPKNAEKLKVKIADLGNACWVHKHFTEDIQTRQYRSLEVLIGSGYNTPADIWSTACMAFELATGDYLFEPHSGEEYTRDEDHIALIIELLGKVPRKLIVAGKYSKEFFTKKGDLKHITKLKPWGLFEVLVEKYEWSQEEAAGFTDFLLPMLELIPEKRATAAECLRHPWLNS
Chain of Phosphatidylinositol 4-kinase beta (Homo sapiens) (Q9UBF8 2-816 limits assumed): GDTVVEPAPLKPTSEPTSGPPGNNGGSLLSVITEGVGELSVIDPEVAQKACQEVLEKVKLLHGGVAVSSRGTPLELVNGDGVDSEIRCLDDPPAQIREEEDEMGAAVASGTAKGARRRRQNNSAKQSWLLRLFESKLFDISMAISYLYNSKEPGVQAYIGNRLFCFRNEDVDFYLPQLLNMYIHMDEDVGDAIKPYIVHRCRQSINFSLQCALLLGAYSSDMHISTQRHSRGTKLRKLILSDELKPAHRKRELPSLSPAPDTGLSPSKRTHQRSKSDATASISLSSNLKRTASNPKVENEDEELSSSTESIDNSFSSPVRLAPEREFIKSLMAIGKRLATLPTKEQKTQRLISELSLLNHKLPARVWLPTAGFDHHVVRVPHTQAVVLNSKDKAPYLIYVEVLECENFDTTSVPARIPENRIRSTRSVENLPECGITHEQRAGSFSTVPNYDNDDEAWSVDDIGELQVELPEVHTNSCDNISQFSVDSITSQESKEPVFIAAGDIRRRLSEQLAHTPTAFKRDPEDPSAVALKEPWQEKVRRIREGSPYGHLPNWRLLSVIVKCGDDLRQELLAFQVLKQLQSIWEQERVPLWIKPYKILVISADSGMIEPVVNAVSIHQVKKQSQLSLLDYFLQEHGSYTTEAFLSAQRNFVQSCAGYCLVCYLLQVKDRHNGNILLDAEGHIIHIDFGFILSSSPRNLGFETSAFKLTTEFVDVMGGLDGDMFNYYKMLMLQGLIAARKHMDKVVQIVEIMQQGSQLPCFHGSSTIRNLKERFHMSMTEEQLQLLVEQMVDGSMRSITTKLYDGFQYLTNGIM

SMILES	inhibition [1]	inhibition [2]	inhibition [3]	inhibition [4]	inhibition [5]	inhibition [6]	inhibition [7]	inhibition [8]	inhibition [9]	inhibition [10]
CC(C)c1ccc(-c2cc(-c3c[nH]nc3-c3ccccn3)ccn2)cc1	1.41%	-1.6%	-2.44%	0.78%	1.76%	0.89%	4.14%	1.73%	0.67%	1.34%
CN(C)CCNC(=O)Nc1ccc(N(C)c2ccnc(Nc3ccc(CS(C)(=O)=O)cc3)n2)cc1	2.24%	-1.44%	-2.68%	2.6%	3.13%	2.63%	5.9%	2.65%	15.7%	0.26%
CNC(=O)c1cncc(/C=C/c2ccccc2C)c1	1.72%	-0.49%	2.3%	2.18%	2.76%	1.24%	0.42%	-3.61%	7.59%	0.67%
CC1(C)CC(n2cnc(-c3ccc(F)cc3)c2-c2ccnc(N)n2)CC(C)(C)N1	2.44%	0.72%	-1.12%	4.34%	4.5%	5.71%	6.91%	0.64%	-1.54%	1.98%
CS(=O)(=O)CCNCc1ccoc1-c1ccc2ncnc(Nc3ccc(OCc4ccccc4)cc3)c2c1	0.43%	-0.09%	-1.85%	1.09%	2.87%	0.63%	4.62%	9.16%	-0.68%	0.65%
c1ccc(-c2n[nH]cc2-c2ccnc(-c3ccc(OCCn4ccnc4)cc3)c2)nc1	0.72%	0.42%	-0.94%	0.67%	3.3%	1.43%	1.91%	-2.63%	7.03%	2.34%
Fc1cccc(COc2ccc(Nc3ncncc3C#Cc3ccccc3)cc2Cl)c1	2.58%	-0.38%	3.43%	3.88%	2.67%	1.53%	1.09%	1.02%	-1.52%	1.58%
COC(=O)Nc1nc2ccc(Oc3ccc(NC(=O)Nc4cc(C(F)(F)F)ccc4F)cc3)cc2s1	2.85%	-1.59%	-2.01%	-0.49%	2.51%	1.44%	6.58%	-2.75%	-0.16%	-0.71%
NC(=O)c1ccc2c(-c3ccnc(NCCCO)n3)c(-c3ccc(F)cc3)nn2c1	3.04%	-2.08%	-2.11%	2.83%	6.09%	2.78%	6.2%	-2.18%	3.6%	-2.85%
O=C(Nc1n[nH]c2nnc(-c3cccnc3)cc12)C1CC1	3.03%	-1.16%	-0.28%	0.13%	1.26%	1.05%	1.67%	-1.26%	3.04%	1.36%
CN1CCN(Cc2ccc(-c3cc4ncnc(Nc5ccc(OCc6cccc(F)c6)c(Cl)c5)c4s3)o2)CC1	2.94% and 2.8%	-2.39% and -1.61%	-2.07% and 0.69%	1.34% and 4.72%	2.47% and 5.81%	1.29% and 2.75%	3.39% and 4.31%	0.91%	1.06%	10.5% and 0.88%
N#Cc1cccc(Nc2ncc(-c3ccccc3)o2)c1	1.79%	-1.82%	0.42%	0.88%	-1.04%	-0.63%	-0.04%	-0.3%	-1.82%	1.65%
Nc1ncnc2occ(-c3ccc(NC(=O)Nc4cc(C(F)(F)F)ccc4F)cc3)c12	52% and 44.9%	1.86% and 3.34%	28.9% and 22%	0.21% and -1.3%	1.36% and 0.28%	1.09% and -2.88%	2.46% and -0.2%	0.95% and 17.2%	10.9% and 7.67%	3.31% and 0.73%
c1cnn2ncc(-c3ccnc(NCCCN4CCOCC4)n3)c2c1	3.02%	-1.76%	-3.38%	6.11%	8.31%	7.14%	7.98%	1.61%	9.05%	-6.03%
NS(=O)(=O)c1ccc(N/N=C2\C(=O)Nc3cccc(CCc4ccncc4)c32)cc1	0.75%	-0.62%	-1%	0.59%	1.55%	0.97%	3.61%	2.1%	1.01%	1.36%
CS(=O)(=O)CCNCc1ccc(-c2ccc3ncnc(Nc4ccc(OCc5ccccc5)cc4)c3c2)o1	2.57%	-2.16%	-2.56%	2.93%	4.79%	0.74%	2.65%	0.91%	0.45%	-0.6%

SMILES	inhibition [1]	inhibition [2]	inhibition [3]	inhibition [4]	inhibition [5]	inhibition [6]	inhibition [7]	inhibition [8]	inhibition [9]	inhibition [10]
COc1cc2c(cc1Nc1nc(Nc3cccc(F)c3C(N)=O)c3cc[nH]c3n1)N(C(=O)CN1CCN(C(C)C)CC1)CC2	2.81%	-3.13%	-1.66%	0.54%	0.15%	-1.97%	-0.26%	-0.22%	0.87%	0.42%
COc1cc(N2CCN(C(C)C)CC2)ccc1Nc1nc(Nc2cccc3ncccc23)c2cc[nH]c2n1	-0.51%	-1.39%	-1.2%	-0.92%	1.96%	-1.65%	4.18%	5.9%	-2.85%	0%
CNC(=O)c1ncccc1Nc1nc(Nc2cc3c(cc2OC)CCCN3C(=O)CN(C)C)nc2[nH]ccc12	2.94%	-1.98%	-0.43%	3.55%	1.58%	1.46%	4.15%	-2.24%	1.56%	3.95%
Cc1ccc(-c2cc3c(NC(=O)C4CC4)ncnc3o2)cc1	2.7%	-2.33%	-1.12%	1.23%	2.63%	2.48%	3.33%	-4.86%	-6.67%	3.8%
CC1=C(C(=O)Nc2ccc3[nH]nc(C)c3c2)C(c2ccc(C(F)(F)F)cc2)CC(=O)N1 (centres undefined)	2.82%	-1.2%	-2.95%	2.05%	2.21%	2.89%	3.84%	4.33%	-1.82%	0.96%
COc1c(C(N)=O)cc(-c2ccc(Cl)cc2)cc1-c1ccc(S(N)(=O)=O)cc1	5.43%	-3.03%	-1.89%	4.8%	2.59%	0.32%	1.67%	0.85%	3.11%	0.56%
CCn1c(-c2nonc2N)nc2cncc(C(=O)NCCNC)c21	4.44%	-1.97%	-2.66%	4.3%	2.53%	0.31%	1.82%	1.26%	0.69%	0.59%
NS(=O)(=O)c1cccc(N/C=C2\C(=O)Nc3ccccc32)c1	2.84%	-2.16%	-4.31%	4.33%	7.3%	4.26%	7.6%	-1.97%	2.07%	7.2%
CN1CCC(n2cnc(-c3ccc(F)cc3)c2-c2ccnc(NCCO)n2)CC1	3.15%	-1.01%	3.27%	3.91%	2.41%	1.87%	2.25%	-3.16%	4.51%	9.04%
CC1=C(C(=O)Nc2ccc3[nH]ncc3c2)C(c2ccc(F)cc2)N=C(c2ccc(C(F)(F)F)nc2)N1 (centres undefined)	1.85%	-1.07%	-0.7%	2.87%	4.33%	2.9%	4.49%	4.33%	-3.27%	-0.6%
CCCNc1cccc(-n2ncc3c(N/N=C/c4ccncc4)ncnc32)c1	0.33%	0.43%	3.51%	1.36%	3.81%	3.31%	14.7%	5.69%	4.32%	0.21%
Nc1nccc(-c2c(-c3ccc(F)cc3)ncn2C2CCNCC2)n1		1.49% and -1%	-0.09% and 0.83%	-3.2% and 3.79%	1.34% and 1.58%	-0.68% and 4.92%	6.51% and 6.41%	0.69% and 2.98%	-2.46% and -0.82%	-0.52% and 0.67%
CCS(=O)(=O)c1ccc(OC)c(Nc2ncc(-c3cccc(F)c3)o2)c1	4.78%	-0.63%	0.45%	5.95%	5.75%	2.23%	4.91%	0.49%	-1.64%	-1.2%
Cc1cc(O)cc(C)c1/C=C/c1cncc(C(=O)OC(C)(C)C)c1	1.7%	-1.51%	0.59%	5.51%	7.91%	5.19%	6.21%	1.7%	3.49%	2.8%
Cc1c2ccc(N(C)c3ccnc(Nc4cccc(S(N)(=O)=O)c4)n3)cc2nn1C	3.53%	-1.71%	-3.4%	4.71%	14.4%	6.47%	29.9%	0.59%	1.94%	1.12%
